This is a sample that favours compounds with a hit; in the whole collection about 2.4% have one here.
Tb PGK inh = qHTS Assay to Find Inhibitors of Phosphoglycerate Kinase | PGK/GAPDH coupled, Kinase-Glo luminescence, 60 min | Phosphoglycerate kinase, glycosomal (Trypanosoma brucei brucei), P07378 | actives 0.043% (n = 380,000) | Potency, µM (titrated, usually from 57.5 µM), without a hit: at the top dose activity change, negative = inhibition, actives largely listed as inhibitors | AID 602233, 2012; note: % is set by controls: 0 for no effect and ±100 for the full control effect; nearly all actives have a fitted effect of over 60% in size
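Recombinant glycosomal PGK reaction used 1,3-bisphosphoglycerate generated in-well by GAPDH (100nM final) in 100mM TEA pH 7.6, 5mM MgCl2, 0.01% Tween-20. After 60 minutes at room temperature, ATP was read by Kinase-Glo Plus luminescence end-point.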
Rango release inh = qHTS Assay for Inhibitors of RanGTP induced Rango (Ran-regulated importin-beta cargo) - Importin beta complex dissociation; Snurportin-1 (Homo sapiens) + GTP-binding nuclear protein Ran (Homo sapiens) + Importin …; Biochemical FRET Rango-importin beta, RanGTP-induced dissociation; Potency, µM (top dose mostly 46.1 µM), for the others: at the highest dose activity change, negative = inhibition; actives 0.071% (n = 340,000); AID 540253, 2011; calls by dose curve; note: % of control where 0% means no effect; nearly all actives have a fitted effect of over 45% in size
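Rango/importin beta premix (0.1/0.25 uM final), PBS + 1 mM DTT + 0.02% Tween-20 + 0.1% BSA; cpd 5 min RT; FRET pre-read; + RanGTP-RCC1 (0.6 uM Ran, 2 mM GTP, 0.2 uM RCC1); 45 min RT; FRET post-read, ex 430, em 486/530 nm.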
Tb PFK inh = qHTS Assay to Find Inhibitors of T. brucei phosphofructokinase; Potency, µM (series often up to 57.5 µM), for the others: at the top dose activity, negative = inhibition, most hits filed as inhibitors; actives 0.17% (n = 330,000); ATP-dependent 6-phosphofructokinase (Trypanosoma brucei brucei), O15648; T. brucei PFK, ADP-Glo luminescence;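 note: 0% = uninhibited 1x PFK enzyme wells and -100% = no-enzyme wells; nearly all actives have a fitted effect of over 60% in size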
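Compounds were pin-transferred as a titration series up to 57 uM into substrate buffer (0.5 mM F6P, 0.1 mM ATP, pH 8.0), then 1.25 nM PFK was added and reactions ran 45 min before ADP-Glo detection.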
PKM2 activator = qHTS Assay for Activators of Human Muscle isoform 2 Pyruvate Kinase; Potency, µM (doses to about 57.5 µM), for the others: at the top dose activation, hits mostly activators; purified PKM2, Kinase-Glo ATP luminescence, activation; response scale: 0% is enzyme alone, no compound; AID 1631, 2009; actives 0.34% (n = 260,000); note: % is set by controls: 0 for no effect and ±100 for the full control effect; nearly all actives have a fitted effect of over 55% in size
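Purified hPK-M2 (>95% pure) converted ADP (0.1 mM final) to ATP with 0.5 mM PEP in 50 mM imidazole pH7.2, KCl, MgCl2, Tween 20, BSA; 1 h at room temperature. ATP detected by Kinase-Glo luminescence.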
Rango-impB inh = qHTS Assay for Inhibitors of Rango (Ran-regulated importin-beta cargo) - Importin beta complex formation; actives 0.031% (n = 340,000); AID 540263, 2011; Importin subunit beta-1 (Homo sapiens), Q14974; Rango CFP/YFP FRET sensor + importin beta, 45 min; Potency, µM (titrated, usually from 92.2 µM), inactives show top-dose inhibition of complex formation; calls by dose curve;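 note: 0% = DMSO wells and 100% = buffer wells lacking importin beta; nearly all actives have a fitted effect of over 15% in size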
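FRET biosensor (snurportin 1 IBB flanked by EYFP and cerulean), 50 nM, with compound 5 min, then 0.125 microM importin beta in PBS, 1 mM DTT, 0.02% Tween-20, 0.1% BSA. CFP/YFP ratio read after 45 min at room temperature; pre-read flags interference.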
ELG1 repair inh = qHTS screen for small molecules that inhibit ELG1-dependent DNA repair in human embryonic kidney (HEK293T) cells expressing luciferase-tagged ELG1 | HEK293T ELG1-luciferase reporter, luminescence, 16 h; DNA damage induced by 5-fluorouridine | Potency, µM (doses to about 46.1 µM), for inactives: at the highest dose activity change, negative = inhibition, most hits filed as inhibitors | actives 2.3% (n = 330,000) | AID 504467, 2011; note: % is set by controls: 0 for no effect and ±100 for the full control effect; nearly all actives have a fitted effect of over 55% in size
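Cells (2,000 per well) received 5-fluorouridine plus test compound or DMSO and were incubated 16 hr at 37 °C, 5% CO2. Luciferase activity was read by luminescence 30 min after ONE-Glo addition; signal suppression marked inhibition of damage-induced ELG1 function.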
ELG1 FLuc counter = qHTS screen for small molecules that inhibit ELG1-dependent DNA repair: Hit Confirmation in Cell-Based Luciferin Assay | cell-free firefly luciferase luminescence counter-screen, ViewLux | shares compounds with ELG1 repair inh | Potency, µM (top dose mostly 46.1 µM), for inactives: at the top dose activity change, negative = inhibition, most hits filed as inhibitors | actives 3% (n = 350); note: % is set by controls: 0 for no effect and ±100 for the full control effect
ELG1 Luc conf = HTS assay for small molecules that inhibit ELG1-dependent DNA repair in human embryonic kidney (HEK293T) cells expressing luciferase-tagged ELG1: Hit Confirmation; shares compounds with ELG1 repair inh; HEK293T ELG1-luciferase levels, luminescence; cells co-treated with 5-fluorouridine; Potency, µM (series often up to 46.1 µM), for the others: at the highest dose activity change, negative = inhibition, usual class: inhibitors; actives 68% (n = 670); note: % is set by controls: 0 for no effect and ±100 for the full control effect; nearly all actives have a fitted effect of over 55% in size
ELG1-Luc MMS = confirmation of human ELG1 repair inhibitors, MMS stimulated; shares compounds with ELG1 repair inh; HEK293T luciferase-tagged ELG1 level, MMS stimulated; Potency, µM (top dose mostly 46.1 µM), for inactives: at the highest dose activity change, negative = inhibition, hits mostly inhibitors; actives 53% (n = 670); AID 624249; note: % is set by controls: 0 for no effect and ±100 for the full control effect; nearly all actives have a fitted effect of over 60% in size
ELG1 5-FU = qHTS screen for small molecules that inhibit ELG1-dependent DNA repair: Hit Confirmation with 5FU Viability | Potency, µM (doses to about 46.1 µM), for the others: at the top dose activity change, negative = viability loss, usual class: cytotoxic | shares compounds with ELG1 repair inh | 670 tested, under 10 active | cell viability with 5-FU, ELG1-dependent repair;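 note: ELG1-luc HEK293T cells cotreated with 5-fluorouridine at 10 µM final; viability measured 16 h after compound addition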
ELG1 MMS viab = qHTS screen for small molecules that inhibit ELG1-dependent DNA repair: Hit Confirmation with MMS Viability; Cell viability with MMS, ELG1-dependent DNA repair; actives 33% (n = 670); AID 624251, 2012; shares compounds with ELG1 repair inh; Potency, µM (highest dose often 46.1 µM), without a hit: at the highest dose activity change, negative = viability loss, actives largely listed as cytotoxic;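 note: ELG1-luc HEK293T cells co-treated with 10 µM MMS; viability read 16 h after compound addition; % is set by controls: 0 for no effect and ±100 for the full control effect; nearly all actives have a fitted effect of over 60% in size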
Cell viab unstim = qHTS screen for small molecules that inhibit ELG1-dependent DNA repair: Hit Confirmation with Unstimulated Viability Assay; shares compounds with ELG1 repair inh; actives 8% (n = 900); Potency, µM (highest dose often 45.9 µM), without a hit: top-dose activity change, negative = loss of viability, usual class: cytotoxic; AID 624252, 2012; cell viability counter-screen, unstimulated, luminescence;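 note: compound exposure lasted 16 hours before reading; % is set by controls: 0 for no effect and ±100 for the full control effect; nearly all actives have a fitted effect of over 55% in size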
FLuc biochem = qHTS screen for small molecules that inhibit ELG1-dependent DNA repair: Hit Confirmation in Biochemical Luciferin Assay | shares compounds with ELG1 repair inh | purified firefly luciferase, luminescence counter-screen | Potency, µM (titrated, usually from 57.5 µM), for inactives: at the top dose activity, negative = inhibition, most hits filed as inhibitors | actives 10% (n = 350); note: % is set by controls: 0 for no effect and ±100 for the full control effect
The depositor's hits bear a star. Unless noted, calls come from the whole dose curve; as a rule, active = well fitted curve in the direction sought with a large enough effect; inconclusive = small, poorly fitted or top-dose-only effect, or another doubt; inactive = no such curve, though single readings can be large; an effect the other way counts as inactive or inconclusive. Potency is the fitted concentration of half-maximal effect.

What do the screens show for `Cc1ccn2c(=O)c(NC(=O)c3cccc([N+](=O)[O-])c3C)c(C)nc2c1`?
Tb PGK inh: -1%

Results for CCCNC(=O)C(=O)Nc1ccc2c(c1)N(S(=O)(=O)c1cccs1)CCC2 ?
Tb PGK inh: inactive; Rango release inh: -1%; Tb PFK inh: 6%; Rango-impB inh: 0%; ELG1 repair inh: 3.3µM*; ELG1 Luc conf: 16µM*; ELG1-Luc MMS: 5.6µM*; ELG1 5-FU: inconclusive; ELG1 MMS viab: inconclusive; Cell viab unstim: -10%

Results for CC1(C)Cc2c(C#N)c(SCCOc3ccccc3)nc(N3CCOCC3)c2CO1 ?
Tb PGK inh: 5%; Rango release inh: 0%; Tb PFK inh: -6%; PKM2 activator: -4%; Rango-impB inh: -7%; ELG1 repair inh: 2.5µM*; ELG1 Luc conf: 3.5µM*; ELG1-Luc MMS: inconclusive; ELG1 5-FU: inconclusive; ELG1 MMS viab: -9%; Cell viab unstim: inconclusive

What do the screens show for `N#CC1=C(SCC(=O)NC2CC2)NC(=O)C(C#N)C12CCCCC2` (stereo not drawn)?
Tb PGK inh: 4%; Rango release inh: -6%; Tb PFK inh: -5%; PKM2 activator: 0%; Rango-impB inh: 8%; ELG1 repair inh: -2%

What do the screens show for `COc1cc(NC(=O)C2CCCN(c3ncnc4c3nc3n4CCCCC3)C2)cc(OC)c1OC` (stereo not drawn)?
Tb PGK inh: 6%; Rango release inh: 12%; Tb PFK inh: -1%; Rango-impB inh: 1%; ELG1 repair inh: 1.8µM*; ELG1 FLuc counter: 9%; ELG1 Luc conf: 4.5µM*; ELG1-Luc MMS: 9%; ELG1 5-FU: inconclusive; ELG1 MMS viab: 7%; Cell viab unstim: 0%; FLuc biochem: 1%

Results for Cn1cccc1C(=O)OCC(=O)c1c[nH]c2ccccc12 ?
Tb PGK inh: -9%; Rango release inh: 2%; Tb PFK inh: 4%; Rango-impB inh: 0%; ELG1 repair inh: inconclusive; Cell viab unstim: -13%

How did O=C(COc1ccccc1Cl)Nc1ccc(-c2nc3ccccc3s2)cc1 do in these assays?
Tb PGK inh: -8%; Cell viab unstim: inconclusive

Results for CCN1CCN(c2c(S(=O)(=O)c3ccc(OC)cc3)cnc3cc(OC)c(OC)cc23)CC1 ?
Tb PGK inh: -3%

What do the screens show for `CN(C)C(CNC(=O)c1ccc(C(F)(F)F)cc1)c1ccco1` (stereo not drawn)?
Tb PGK inh: 6%; Rango release inh: -6%; Tb PFK inh: 1%; PKM2 activator: -1%; Rango-impB inh: -4%; ELG1 repair inh: inconclusive

Results for Cc1noc(/C=C/c2ccco2)c1S(=O)(=O)N1CCC(C(=O)N(C)Cc2ccccc2)CC1 ?
Tb PGK inh: inactive; Rango release inh: 11%; Tb PFK inh: 0%; PKM2 activator: inconclusive; Rango-impB inh: 0%; ELG1 repair inh: 4.6µM*; ELG1 Luc conf: 3.1µM*; ELG1-Luc MMS: 29%; ELG1 5-FU: inconclusive; ELG1 MMS viab: -1%; Cell viab unstim: -11%

From PubChem
